Test results published in PubChem BioAssay (NCATS).
Results filed as inconclusive are left out. Calls of active or inactive are those of the source. Calls come from the whole dose curve; as a rule, active = well fitted curve in the direction sought with a large enough effect; inconclusive = small, poorly fitted or top-dose-only effect, or another doubt; inactive = no such curve, though single readings can be large; an effect the other way counts as inactive or inconclusive.

How the values were obtained:
[1] = Quantitative High-Throughput drug screen in 47 multiple myeloma cell lines against the NCATS MIPE library collection: INA6_PLB cell viability assay (AID 1918965; note: nearly all actives have a fitted effect of over 55% in size)
In short: (§1)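 Approved and investigational drugs from MIPE 4.0 were added by pin tool to 500 cells per well. After 48 hours at 37C, ATP-based CellTiter-Glo luminescence indicated remaining viability.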

[2] = Quantitative High-Throughput drug screen in 47 multiple myeloma cell lines against the NCATS MIPE library collection: JJN3_DSMZ cell viability assay (AID 1918966; note: nearly all actives have a fitted effect of over 50% in size)
In short: (§2)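 CellTiter-Glo luminescence (ATP) after 48 h compound exposure, 37C/5% CO2; 500 cells/well; MIPE 4.0 approved/investigational drugs pinned in; DMSO = 100%, media only = 0% viability.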

[3] = Quantitative High-Throughput drug screen in 47 multiple myeloma cell lines against the NCATS MIPE library collection: H1112_PLB cell viability assay (AID 1918967; note: nearly all actives have a fitted effect of over 30% in size)
In short: as §2

[4] = Quantitative High-Throughput drug screen in 47 multiple myeloma cell lines against the NCATS MIPE library collection: Karpas25_ECACC cell viability assay (AID 1918968; note: nearly all actives have a fitted effect of over 35% in size)
In short: as §2

[5] = Quantitative High-Throughput drug screen in 47 multiple myeloma cell lines against the NCATS MIPE library collection: KMS27_JCRB cell viability assay (AID 1918970); conditions: KMS27 myeloma cells, CellTiter-Glo ATP viability, 48 h; viability (% of DMSO): at 45.8 µM (top of the series); note: nearly all actives have a fitted effect of over 30% in size
In short: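 ATP-based viability (CellTiter-Glo luminescence) is measured in cells treated 48 h with approved and investigational drugs at 37 °C. Controls are DMSO-only wells for full viability and media-only wells for none.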

[6] = Quantitative High-Throughput drug screen in 47 multiple myeloma cell lines against the NCATS MIPE library collection: KMS12BM_JCRB cell viability assay (AID 1918971); note: nearly all actives have a fitted effect of over 35% in size
In short: (§3)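 Inhibition of cell viability is measured here. Each line was plated at 500 cells per well, treated with MIPE 4.0 drugs, kept 48 hours at 37C, then assayed for ATP content by CellTiter-Glo luminescence.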

[7] = Quantitative High-Throughput drug screen in 47 multiple myeloma cell lines against the NCATS MIPE library collection: KMS12PE_JCRB cell viability assay (AID 1918972); note: nearly all actives have a fitted effect of over 30% in size
In short: as §1

[8] = Quantitative High-Throughput drug screen in 47 multiple myeloma cell lines against the NCATS MIPE library collection: KMS20_JCRB cell viability assay (AID 1918973); note: nearly all actives have a fitted effect of over 45% in size
In short: as §2

[9] = Quantitative High-Throughput drug screen in 47 multiple myeloma cell lines against the NCATS MIPE library collection: KMS21BM_JCRB cell viability assay (AID 1918974); conditions: ATP luminescence, 48 h; viability: at 45.8 µM (top of the series)
In short: as §2

[10] = Quantitative High-Throughput drug screen in 47 multiple myeloma cell lines against the NCATS MIPE library collection: KMS26_JCRB cell viability assay (AID 1918975); note: nearly all actives have a fitted effect of over 45% in size
In short: as §3

[11] = Quantitative High-Throughput drug screen in 47 multiple myeloma cell lines against the NCATS MIPE library collection: MOLP8_DSMZ cell viability assay (AID 1918977); note: nearly all actives have a fitted effect of over 45% in size
In short: (§4)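 MIPE 4.0 approved/investigational drugs; 500 cells/well; 48 h 37 °C humidified 5% CO2; CTG luminescence readout; DMSO = 100%, media = 0% viability.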

[12] = Quantitative High-Throughput drug screen in 47 multiple myeloma cell lines against the NCATS MIPE library collection: NCIH929_DSMZ cell viability assay (AID 1918978); note: nearly all actives have a fitted effect of over 35% in size
In short: as §4

[13] = Quantitative High-Throughput drug screen in 47 multiple myeloma cell lines against the NCATS MIPE library collection: MM1S_ATCC cell viability assay (AID 1918980); note: nearly all actives have a fitted effect of over 45% in size
In short: as §4

[14] = Quantitative High-Throughput drug screen in 47 multiple myeloma cell lines against the NCATS MIPE library collection: MM1R_ATCC cell viability assay (AID 1918981); note: nearly all actives have a fitted effect of over 35% in size
In short: as §4

[15] = Quantitative High-Throughput drug screen in 47 multiple myeloma cell lines against the NCATS MIPE library collection: KMS28PE_JCRB cell viability assay (AID 1918983); note: nearly all actives have a fitted effect of over 35% in size
In short: as §4

[16] = Quantitative High-Throughput drug screen in 47 multiple myeloma cell lines against the NCATS MIPE library collection: L363_DSMZ cell viability assay (AID 1918984); note: nearly all actives have a fitted effect of over 40% in size
In short: as §4

[17] = Quantitative High-Throughput drug screen in 47 multiple myeloma cell lines against the NCATS MIPE library collection: KMS34_JCRB cell viability assay (AID 1918985); note: nearly all actives have a fitted effect of over 40% in size
In short: as §4

[18] = Quantitative High-Throughput drug screen in 47 multiple myeloma cell lines against the NCATS MIPE library collection: OCIMY1_PLB cell viability assay (AID 1918979); note: nearly all actives have a fitted effect of over 35% in size
In short: as §4

[19] = Quantitative High-Throughput drug screen in 47 multiple myeloma cell lines against the NCATS MIPE library collection: LP1_DSMZ cell viability assay (AID 1918982); note: nearly all actives have a fitted effect of over 35% in size
In short: as §4

[20] = Quantitative High-Throughput drug screen in 47 multiple myeloma cell lines against the NCATS MIPE library collection: MMM1_PLB cell viability assay (AID 1918976); note: nearly all actives have a fitted effect of over 35% in size
In short: as §4
Potency is the fitted concentration of half-maximal effect.

| Structure (SMILES) | Potency [1] | Potency [2] | Potency [3] | Potency [4] | Potency [5] | Potency [6] | Potency [7] | Potency [8] | Potency [9] | Potency [10] | Potency [11] | Potency [12] | Potency [13] | Potency [14] | Potency [15] | Potency [16] | Potency [17] | Potency [18] | Potency [19] | Potency [20] |
| --- | --- | --- | --- | --- | --- | --- | --- | --- | --- | --- | --- | --- | --- | --- | --- | --- | --- | --- | --- | --- |
| Cn1cc(-c2cnn3c(N)c(Br)c([C@H]4CCCNC4)nc23)cn1 | 662 nM (active) | 590 nM (active) | 2640 nM (active) | 662 nM (active) | 1480 nM (active) | 2960 nM (active) | 3720 nM (active) | 1480 nM (active) | 833 nM (active) | 8330 nM (active) | 833 nM (active) | 833 nM (active) | 332 nM (active) | 209 nM (active) | 13200 nM (active) | 59 nM (active) | 935 nM (active) | – | – | – |
| CCN(CC)Cc1ccc2cc(COC(=O)Nc3ccc(C(=O)NO)cc3)ccc2c1 | 74.3 nM (active) | 833 nM (active) | 1180 nM (active) | 372 nM (active) | 235 nM (active) | 469 nM (active) | 469 nM (active) | 332 nM (active) | 41.8 nM (active) | 743 nM (active) | 372 nM (active) | 590 nM (active) | 590 nM (active) | 332 nM (active) | 662 nM (active) | 372 nM (active) | – | 1320 nM (active) | 935 nM (active) | – |
| O=C1NC(=O)C(=Cc2ccc3nccc(-c4ccncc4)c3c2)S1 | 148 nM (active) | 93.5 nM (active) | 1050 nM (active) | 29.6 nM (active) | 29.6 nM (active) | 332 nM (active) | 332 nM (active) | 93.5 nM (active) | 166 nM (active) | 187 nM (active) | 166 nM (active) | 29.6 nM (active) | 118 nM (active) | 105 nM (active) | 372 nM (active) | 46.9 nM (active) | 296 nM (active) | 235 nM (active) | – | 235 nM (active) |
| Cc1ccc2nc(NCCN)c3ncc(C)n3c2c1 | 5900 nM (active) | 1660 nM (active) | 4690 nM (active) | 9350 nM (active) | 6620 nM (active) | 3720 nM (active) | 9350 nM (active) | 6620 nM (active) | – | 2640 nM (active) | 4180 nM (active) | 5900 nM (active) | 1660 nM (active) | 3320 nM (active) | 4180 nM (active) | – | 8330 nM (active) | 14800 nM (active) | 2640 nM (active) | 2640 nM (active) |
| CCNC(=O)c1cc2c(-c3cc(OCCN4CCCC4)c(Cl)cc3Cl)nc(N)nc2s1 | 590 nM (active) | 2350 nM (active) | 6620 nM (active) | 833 nM (active) | 1180 nM (active) | 1480 nM (active) | 418 nM (active) | 1660 nM (active) | – | 2350 nM (active) | – | 935 nM (active) | 1660 nM (active) | 2090 nM (active) | 1870 nM (active) | 418 nM (active) | 1320 nM (active) | 3320 nM (active) | – | 2960 nM (active) |
| C=CCNc1c(O)cc2c(O)c1C[C@@H](C)C[C@H](OC)[C@@H](O)[C@@H](C)C=C(C)[C@H](OC(N)=O)[C@@H](OC)C=CC=C(C)C(=O)N2 | 187 nM (active) | 296 nM (active) | 1050 nM (active) | 469 nM (active) | 148 nM (active) | 332 nM (active) | 105 nM (active) | 372 nM (active) | – | 1320 nM (active) | 332 nM (active) | 418 nM (active) | 1180 nM (active) | 526 nM (active) | 418 nM (active) | 33.2 nM (active) | 296 nM (active) | 1480 nM (active) | – | 8330 nM (active) |
| Cn1cc(C2=C(c3c4n(c5ccccc35)CCC(CN)C4)C(=O)NC2=O)c2ccccc21 (configuration not stated) | 3720 nM (active) | 9350 nM (active) | 7430 nM (active) | 7430 nM (active) | 8330 nM (active) | 14800 nM (active) | 8330 nM (active) | 6620 nM (active) | 7430 nM (active) | 18700 nM (active) | 13200 nM (active) | 7430 nM (active) | 6620 nM (active) | 11800 nM (active) | 18700 nM (active) | 7430 nM (active) | 11800 nM (active) | 20900 nM (active) | 10500 nM (active) | – |
| O=C1CSC(=O)N1C(CCc1ccncc1)COc1ccc(-c2cccc([N+](=O)[O-])c2)cc1 (configuration not stated) | 5900 nM (active) | 18700 nM (active) | 7430 nM (active) | 2640 nM (active) | inactive | 7430 nM (active) | inactive | 10500 nM (active) | – | 4180 nM (active) | – | 18700 nM (active) | 935 nM (active) | 2350 nM (active) | 9350 nM (active) | inactive | 8330 nM (active) | – | – | 4180 nM (active) |
